# Source: the OligoGym collection
# Target: CCDC124
# Experiment: pooled miR-30 sensor sort-seq; sequence = guide strand
# Details: shRNA
# Note: reference of the scale not given here.
row,Sequence,sensor-assay potency score (higher = more potent)
1,TAGGCGCTGCGTCTCCTTCTTA,-1.03
2,TTCTCTTGTTTGAGCCGCGGCA,-0.945
3,TTGTCGTCGTCCTTCCAGTAGG,-1.14

# Target: CCDC136
# Experiment: as above
# Details: shRNA
row,Sequence,sensor-assay potency score (higher = more potent)
1,TAACAGGGAAATCTCCTCCCGT,-0.529
2,TTACAAGGAACTCAGGTTCTTA,-0.441
3,TTTCTGAAGTCTGAGACTCTGC,-0.127
4,TAGAGAACGCAGCTCACCTTGG,-0.542
5,TTCTATTTCCTTAAGTTCGCTT,0.0212
6,TTAAGTTCGCTTTCTTTCTCAT,-0.0696
7,TTTCTCATGCTCTAACAGGGAA,-0.6
8,TTCATTTCCATTTCTGCACGGA,-0.0377
9,TTGTTGACTGACAGAGAGCCAA,-0.719
10,TTGCGGAATCCTCTGCTGCTTG,-0.962
11,TTCAAGTTCATTCTGCATCCGG,0.279
12,TTCCTGACACTTGTTCTTCATG,-1.21

# Target: CCDC19
# Experiment: as above
# Details: shRNA
row,Sequence,sensor-assay potency score (higher = more potent)
1,TTGAGGATAATCTTGCTCATGT,-0.0129
2,TTCAATGCAGTACTTCTCGGGA,-0.758
3,TTTGATTCGCTCAAACTCCTCA,0.0568
4,TTGAAGGGTATGCTTATCTCGG,-0.289
5,TTGGATCTGCTGCTTCTCCAGG,-1.06
6,TTAGCATTGAGGATAATCTTGC,0.12
7,TTCTGTTTCATGATCTTCTTTC,-0.0443
8,TTTCCTCTTGATCTCATCGATG,-0.984
9,TTTTCCTCTTGATCTCATCGAT,0.115
10,TTCTTTTTGGATCTGCTGCTTC,-0.755
11,TTCTGCGCCACTCTCTGTCTGC,-0.303

# Target: CCDC47
# Experiment: as above
# Details: shRNA
row,Sequence,sensor-assay potency score (higher = more potent)
1,TTTCATTTGCTTCTTTTCCAAC,-1.25
2,TTCTCTGTTGAGTCGGAACTTT,-0.845
3,TTTGCTAGAAGAAGTATCTGGT,0.978
4,TAAAGTAAAGTTGCTCTCCAAA,-1.24
5,TGCAGGAACATCAACAATCGTT,-0.762
6,TAAGTCTTGTCTCTTGAGGAAC,-1.49
7,TTGCCTTCTCTGTTGAGTCGGA,-0.0399
8,TTCTAGATAATAACTCTCCCAG,-0.381
9,TTCAGTAACAGAGTCTTCCATG,-0.75
10,TTAAATGTAAACAACAGTGTCC,0.382
11,TTGCACTTGATCACTCACTGGC,0.924
12,TTTTGCTAGAAGAAGTATCTGG,0.452
